Screens deposited in PubChem BioAssay by Broad Institute.
T_cruzi_growth-1: blocks T. cruzi growth in NIH3T3 culture | T. cruzi beta-gal in NIH3T3, GalScreen luminescence, 90 h | inhibition, % at 8.34 µM | 5.9% of 77,000 active | AID 624255;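 active = mean inhibition above about 93%, with at least 55% of replicates each passing it, limit read from the data, passing the limit was not always enough; inconclusive = only one of those two conditions holds; inactive = neither condition holds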
C_diff_growth: blocks growth of Clostridium difficile. 0.25% of 86,000 active. Clostridium difficile clinical isolate growth, OD600, 24 h; stronger effect = lower value. growth activity, negative = inhibition, % at 16 µg/mL (by protocol);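 active = mean growth activity at or below -80% and every replicate also at or below -80%; inconclusive = mean at or below -80% but some replicate above -80%; inactive = mean growth activity above -80%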;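 note: 0% = DMSO wells and -100% = levofloxacin 16 µg/mL wells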
Pf_Dd2_inh: P. falciparum Dd2 growth inhibition; SYBR Green, 72 h; stronger effect = lower value; AID 1159554; 2.3% of 94,000 active; activity change, % at 10 µM; in the data active = activity change below about -80%; inconclusive = no clear call, values can overlap the other calls
T_cruzi_growth-2: blocks T. cruzi growth in NIH3T3 host cells; shares compounds with T_cruzi_growth-1; T. cruzi beta-gal in NIH3T3, GalScreen luminescence, 90 h; inhibition, % at 8.35 µM; 72% of 5,600 active;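 active = mean replicate inhibition above about 95% and at least 55% of replicates individually reaching it, limit read from the data; inconclusive = only one of the two criteria is met; inactive = neither criterion is met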
T_cruzi_growth-3: blocks T. cruzi growth in NIH3T3 host cells; shares compounds with T_cruzi_growth-1; T. cruzi beta-gal in NIH3T3, GalScreen luminescence, 90 h; inhibition, % at 2.09 µM; 21% of 5,600 active; AID 651740;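 active = mean inhibition above about 95%, with at least 55% of replicates also reaching it, limit read from the data; inconclusive = meets just one of the two conditions; inactive = meets neither condition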;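 note: plate controls were neutral control median for no effect and positive control median for full effect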
NIH3T3_tox: NIH/3T3 (mouse) viability loss. AID 651742. NIH/3T3 viability, CellTiter-Glo ATP luminescence, 90 h. cytotoxicity (signal decrease), % at 8.35 µM. shares compounds with T_cruzi_growth-1. 14% of 5,600 active;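 active = mean signal decrease across replicates above about 35% based on untreated-well scatter, with enough replicates individually passing, limit read from the data; inconclusive = no rule stated though some were filed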;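 note: 0% = median of neutral control wells and 100% = median of positive control wells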
NIH3T3_tox_2: kills mouse NIH/3T3 fibroblasts | shares compounds with T_cruzi_growth-1 | NIH/3T3 viability, CellTiter-Glo ATP luminescence, 90 h | inhibition, % at 24.9 µM | 56% of 5,600 active | AID 651744;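 active = mean loss of cell viability signal at or above a set limit, and enough replicates individually reaching it; inconclusive = meets only the mean limit or only the replicate share; inactive = meets neither condition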;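 note: 0% = median of neutral control wells and 100% = median of positive control wells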
An asterisk follows results filed as active; ? = inconclusive; nt = no result given; ! = repeats disagree. Shown are actives, neighbours in structure and some others; about 6.7% of the full set was active somewhere.

SMILES T_cruzi_growth-1 C_diff_growth Pf_Dd2_inh T_cruzi_growth-2 T_cruzi_growth-3 NIH3T3_tox NIH3T3_tox_2
N#C[C@H]1[C@H](c2ccc(C#Cc3ccc(F)cc3)cc2)[C@H](CO)N1C(=O)C1CCCC1 104* -2 -43 101* 71 -8 82*
C[C@H](CO)N1C[C@H](C)[C@@H](CN(C)C(=O)Nc2ccccc2F)Oc2ncc(/C=C/c3ccccc3)cc2C1=O 118* -14 -80 112* 55 16 17
O=C(Nc1cccc(Cl)c1)N1C[C@@H]2[C@H](c3ccccc31)[C@@H](CO)N2C(=O)C1CCCC1 8 6 5 nt nt nt nt
C[C@H](CO)N1C[C@H](C)[C@H](CN(C)Cc2ccc(Cl)c(Cl)c2)Oc2ccc(NS(=O)(=O)c3cccs3)cc2CC1=O 29 -3 4 nt nt nt nt
CCCNC(=O)N1CC2(C1)CN(C(=O)CC)[C@H](CO)c1[nH]c3cc(OC)ccc3c12 nt -5 23 nt nt nt nt
COc1ccc(C#Cc2ccc3c(c2)O[C@@H](CN(C)C(=O)NC2CCCCC2)[C@H](C)CN([C@H](C)CO)S3(=O)=O)cc1 ? -7 -75 103* 99* -13 13
CC(C)NC(=O)Nc1ccc2c(c1)C(=O)N([C@@H](C)CO)C[C@@H](C)[C@H](CN(C)S(=O)(=O)c1cn(C)cn1)O2 -26 -4 24 nt nt nt nt
C[C@@H]1CN([C@H](C)CO)S(=O)(=O)c2ccc(C3=CCCC3)cc2O[C@H]1CN(C)Cc1cccnc1 101* 7 -8 93 76 ? 36*
COc1ccc(-c2ccc3c(c2)[C@@H]2[C@@H](CCN2C(=O)CN2CCOCC2)[C@@H](CO)N3)cc1 60 -19 -12 nt nt nt nt
Cc1noc(C)c1NC(=O)Nc1ccc2c(c1)CC(=O)N([C@@H](C)CO)C[C@@H](C)[C@@H](CN(C)S(=O)(=O)c1ccc(F)cc1)O2 54 8 17 nt nt nt nt
CN(C)C(=O)[C@@H]1[C@@H](CO)[C@@H]2Cn3c(cccc3=O)[C@H]1N2C(=O)c1ccccc1 53 -2 3 nt nt nt nt
COc1ccc(S(=O)(=O)N(C)C[C@@H]2OCCCC[C@H](C)Oc3ccc(NS(=O)(=O)c4ccc(F)cc4)cc3C(=O)N([C@@H](C)CO)C[C@H]2C)cc1 105* 5 -44 109* 40 -15 5
C[C@H]1CN([C@@H](C)CO)S(=O)(=O)c2ccc(/C=C/c3ccccc3)cc2O[C@H]1CN(C)CC1CC1 103* 19 -84* 106* 74 33 105*
CC(C)NC(=O)N(C)C[C@@H]1Oc2ccc(NC(=O)Cc3ccccc3)cc2C(=O)N([C@H](C)CO)C[C@@H]1C nt 1 -1 nt nt nt nt
CN(C[C@@H]1N[C@H](CO)[C@@H]1c1ccc(-c2cccc(F)c2)cc1)C(=O)C1CCC1 87 0 0 nt nt nt nt
C[C@H](CO)N1C[C@H](C)[C@@H](CN(C)Cc2cccnc2)Oc2ncc(-c3ccncc3)cc2C1=O -165 -6 3 nt nt nt nt
COc1ccc(NC(=O)Nc2ccc3c(c2)[C@@H]2C[C@@H](CC(=O)N[C@@H](C)c4ccccc4)O[C@@H](CO)[C@@H]2O3)cc1 -7 1 -30 nt nt nt nt
O=C(C[C@@H]1C[C@H]2c3cc(NS(=O)(=O)c4ccccc4)ccc3O[C@H]2[C@H](CO)O1)N1CCCCC1 104* -2 -42 59 36 24 40*
C[C@@H]1CN([C@@H](C)CO)C(=O)Cc2cc(NC(=O)Cn3cnnn3)ccc2O[C@H]1CN(C)S(=O)(=O)c1ccc(F)cc1 -7 4 11 nt nt nt nt
COc1ccc(C#Cc2ccc([C@H]3[C@@H](CO)N4CCCCN(Cc5ccncc5)C[C@@H]34)cc2)cc1 66 -4 -53 nt nt nt nt
CN1c2ccc(-c3ccc(F)cc3)cc2[C@H]2[C@H](CCN2C(=O)c2ccncc2)[C@@H]1CO ? -8 1 110* 46 4 ?
O=C(C[C@H]1C[C@H]2c3cc(NC(=O)C4CCC4)ccc3O[C@H]2[C@H](CO)O1)NC1CCCCC1 -28 nt 16 nt nt nt nt
O=C(Cc1ccccc1)N[C@H]1CC[C@@H](CC(=O)N2CCOCC2)O[C@@H]1CO -25 nt 1 nt nt nt nt
CC(C)CC#Cc1ccc([C@H]2[C@@H](CO)N3CCCCN(S(=O)(=O)Cc4ccccc4)C[C@H]23)cc1 103* 7 -76 98* 108* 28 108*
C[C@@H]1CN([C@H](C)CO)C(=O)c2cc(C#CC3CCCCC3)cnc2O[C@H]1CN(C)S(=O)(=O)c1cccc(F)c1 nt 14 -22 nt nt nt nt
SMILES T_cruzi_growth-1 C_diff_growth Pf_Dd2_inh T_cruzi_growth-2 T_cruzi_growth-3 NIH3T3_tox NIH3T3_tox_2
COc1ccc(CN2CC3(CN(Cc4ccccc4OC)C3)c3c([nH]c4cc(OC)ccc34)[C@H]2CO)cc1 nt 7 -66 nt nt nt nt
CNC(=O)C[C@H]1CC[C@@H]2[C@H](COc3ccc(NC(=O)c4ccccc4OC)cc3C(=O)N2C)O1 28 -2 -19 nt nt nt nt
C[C@H](CO)N1C[C@H](C)[C@H](CN(C)Cc2cccnc2)Oc2cc(C3=CCCCC3)ccc2S1(=O)=O nt 7 -33 nt nt nt nt
Cc1ccccc1-c1ccc2c(c1)O[C@@H](CN(C)C(=O)c1ccccn1)[C@H](C)CN([C@H](C)CO)S2(=O)=O nt 2 0 nt nt nt nt
C[C@H](CO)N1C[C@H](C)[C@@H](CN(C)Cc2ccc(F)cc2)Oc2ncc(C#CCN(C)C)cc2C1=O 33 0 -20 nt nt nt nt
C[C@@H]1CN([C@H](C)CO)S(=O)(=O)c2ccc(C#Cc3ccccc3)cc2O[C@@H]1CN(C)C(=O)Cc1ccccn1 ? 1 -71 109* 73 24 58*
COc1ccccc1NC(=O)N1CCCCN2[C@H](C1)[C@H](c1ccc(-c3ccc(C)cc3)cc1)[C@@H]2CO 113* 2 -48 111* 73 16 28*
CCN1[C@@H]2Cn3c(ccc(/C=C/c4ccccc4)c3=O)[C@H]1[C@@H](C(=O)N1CCOCC1)[C@@H]2CO 26 5 -33 nt nt nt nt
COc1ccc2c3c([nH]c2c1)[C@@H](CO)N(Cc1ccc(F)cc1)CC31CN(Cc2ccccn2)C1 nt 8 ? nt nt nt nt
COc1ccccc1CNC(=O)C[C@H]1CC[C@H]2[C@@H](COC[C@H](O)CN2Cc2cccc(-c3ccncc3)c2)O1 120* 2 nt 98* 79 3 24
